The results in this text go back to PubChem BioAssay.

A short description of assay [1]: optical density shifts of acrAB sulA E. coli – strain DRC41, OD650, 48 h, E. coli filamentation inducer project, primary screen (AID 1152).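 Note: E. coli MC1000 strain DRC41 lacking acrAB efflux pump and sulA.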 Conditions: higher = more signal, called active from +8 up or from −8 down.
A short description of assay [2]: probe aLefty1 binding on compound microarray – biochemical, small-molecule microarray, 635/667 nm fluorescence, primary screen (AID 1153).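 Note: score merges spot fluorescence with signal-to-noise ratio from the scanned slide images.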 Conditions: higher = more signal.
A short description of assay [3]: plasmodial surface anion channel blockers, osmotic lysis – cell-based, P. falciparum Indochina, OD700, 1 h, primary screen (AID 1154). Conditions: P. falciparum Indochina infected RBC osmotic lysis, higher = more signal, called active from +8 up or from −8 down.
A short description of assay [4]: plasmodial surface anion channel blockers, osmotic lysis – cell-based, P. falciparum Indochina, OD700, 2 h, primary screen (AID 1155).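 Note: lysis reports solute entry through the parasite surface anion channel PSAC.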 Conditions: P. falciparum Indochina infected erythrocytes, higher = more signal, called active from +8 up or from −8 down.
Assay [5] can be described thus: changes in parasitized red cell lysis, either direction – P. falciparum Indochina, OD700, 3 h, PSAC antagonist project, primary screen (AID 1156). Conditions: P. falciparum-infected erythrocytes, osmotic lysis, higher = more signal, called active from +8 up or from −8 down.
Assay [6] is described as follows: plasmodial surface anion channel blockers, osmotic lysis – cell-based, P. falciparum Indochina, OD700, 18 h, primary screen (AID 1157). Conditions: P. falciparum Indochina infected erythrocytes, osmotic lysis OD700, 18 h; higher = more signal, called active from +8 up or from −8 down.
The nature of assay [7]: S6 kinase pathway phospho-S6 level changes – cell-based, A549, cytoblot, luminescence, serum-stimulated, primary screen (AID 1158).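 Note: serum-stimulated A549 lung adenocarcinoma cells; signal is phosphorylated S6 detected by cytoblot immunostaining with HRP secondary.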 Conditions: 5 h, higher = more signal.
In assay [8] the target is NADPH oxidase 2 (Homo sapiens) (UniProt P04839). Kind of assay: compounds shifting NOX2 Amplex Red fluorescence – cell-based, HEK293-NOX2, PMA-stimulated, NOX inhibitor project, primary screen (AID 1159). Note: test concentration not given here. Conditions: 45 min, higher = more signal, called active from +8 up or from −8 down.
Sequence of NADPH oxidase 2 (Homo sapiens) (P04839 whole entry, looked up): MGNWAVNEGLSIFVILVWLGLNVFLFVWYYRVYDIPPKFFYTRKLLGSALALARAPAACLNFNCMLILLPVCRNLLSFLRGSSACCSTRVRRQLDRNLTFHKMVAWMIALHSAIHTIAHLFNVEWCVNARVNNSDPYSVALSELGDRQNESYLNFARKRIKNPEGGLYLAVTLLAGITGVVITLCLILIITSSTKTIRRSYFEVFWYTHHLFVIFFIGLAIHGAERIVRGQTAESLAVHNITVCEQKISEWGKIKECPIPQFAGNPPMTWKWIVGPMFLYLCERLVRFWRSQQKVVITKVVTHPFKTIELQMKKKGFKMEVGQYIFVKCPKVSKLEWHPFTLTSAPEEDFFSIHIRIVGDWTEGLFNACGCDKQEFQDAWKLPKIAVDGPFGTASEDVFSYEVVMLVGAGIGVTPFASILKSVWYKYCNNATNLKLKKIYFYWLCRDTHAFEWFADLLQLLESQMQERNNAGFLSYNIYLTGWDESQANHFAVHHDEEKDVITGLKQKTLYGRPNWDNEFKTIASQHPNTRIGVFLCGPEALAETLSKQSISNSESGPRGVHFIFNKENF
In assay [9] the target is NADPH oxidase 4 (Homo sapiens) (UniProt Q9NPH5). Kind of assay: compounds shifting NOX4 Amplex Red fluorescence – cell-based, HEK293-NOX4, tetracycline-induced, NOX inhibitor project, primary screen (AID 1160). Conditions: HEK293-NOX4, Amplex Red H2O2 fluorescence, 45 min; higher = more signal, called active from +8 up or from −8 down.
Sequence of NADPH oxidase 4 (Homo sapiens) (Q9NPH5 whole entry, looked up): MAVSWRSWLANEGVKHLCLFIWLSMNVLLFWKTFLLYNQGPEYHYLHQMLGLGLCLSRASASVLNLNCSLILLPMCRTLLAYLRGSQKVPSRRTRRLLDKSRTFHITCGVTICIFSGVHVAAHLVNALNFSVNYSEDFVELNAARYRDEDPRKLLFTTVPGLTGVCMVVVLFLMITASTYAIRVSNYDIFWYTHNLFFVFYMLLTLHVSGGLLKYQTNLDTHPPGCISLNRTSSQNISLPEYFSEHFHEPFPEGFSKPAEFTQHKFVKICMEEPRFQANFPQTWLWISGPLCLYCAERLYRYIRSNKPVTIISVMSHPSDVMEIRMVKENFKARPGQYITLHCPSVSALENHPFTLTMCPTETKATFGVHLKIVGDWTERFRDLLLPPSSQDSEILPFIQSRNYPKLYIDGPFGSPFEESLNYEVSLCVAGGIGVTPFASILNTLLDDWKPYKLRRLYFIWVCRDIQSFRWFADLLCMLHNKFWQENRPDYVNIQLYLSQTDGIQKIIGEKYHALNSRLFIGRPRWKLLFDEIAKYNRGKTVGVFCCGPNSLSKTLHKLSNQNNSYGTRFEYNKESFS
Assay [10] addresses NADPH oxidase 5 (Homo sapiens) (UniProt Q96PH1). In words: compounds shifting NOX5 Amplex Red fluorescence – cell-based, HEK293-NOX5, NOX inhibitor project, primary screen (AID 1161). Conditions: HEK293-NOX5, ionomycin, 45 min, higher = more signal.

The source made the active and inactive calls.

Sequence of NADPH oxidase 5 (Homo sapiens) (Q96PH1 whole entry, looked up): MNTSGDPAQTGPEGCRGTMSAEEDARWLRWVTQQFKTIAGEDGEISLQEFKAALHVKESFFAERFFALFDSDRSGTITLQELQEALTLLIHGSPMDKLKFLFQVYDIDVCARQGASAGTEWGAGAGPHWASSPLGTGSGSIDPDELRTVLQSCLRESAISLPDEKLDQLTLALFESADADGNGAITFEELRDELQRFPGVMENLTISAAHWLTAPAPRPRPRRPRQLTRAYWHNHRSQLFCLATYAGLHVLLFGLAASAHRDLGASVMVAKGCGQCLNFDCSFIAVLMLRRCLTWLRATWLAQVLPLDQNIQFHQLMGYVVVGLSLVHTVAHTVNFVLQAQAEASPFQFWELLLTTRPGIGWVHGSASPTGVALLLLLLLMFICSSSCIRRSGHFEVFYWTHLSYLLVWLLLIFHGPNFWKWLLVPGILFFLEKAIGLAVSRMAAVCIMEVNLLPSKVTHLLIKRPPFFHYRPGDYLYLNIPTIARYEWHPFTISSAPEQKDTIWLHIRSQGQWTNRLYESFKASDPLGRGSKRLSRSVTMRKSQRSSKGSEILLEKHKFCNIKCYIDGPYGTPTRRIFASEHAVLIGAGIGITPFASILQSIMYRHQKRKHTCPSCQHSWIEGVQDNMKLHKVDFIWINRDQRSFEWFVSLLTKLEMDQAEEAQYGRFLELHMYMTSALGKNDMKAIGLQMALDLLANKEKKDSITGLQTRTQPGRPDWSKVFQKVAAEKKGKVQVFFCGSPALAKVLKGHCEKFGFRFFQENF

As for `C=CCNC(=O)[C@H]1[C@@H]2C(=O)O[C@@H](c3ccccc3)[C@@H](c3ccccc3)N2[C@@H](c2ccc(O)cc2)[C@]12C(=O)Nc1ccc(C#Cc3ccc(OC)cc3)cc12`, the z-score is -0.837 (inactive) in assay [1]; 2.41 (inactive) in assay [3]; 1.05 (inactive) in assay [4]; -0.99 (inactive) in assay [5]; 0.859 (inactive) in [6]; -0.294 in assay [7]. Also, the results for the z-score in [8], in assay [9] and in assay [10] were 0.143 (inactive), -2.18 (inactive) and -0.436, respectively. Further, the composite z-score in assay [2] was -0.0084.

Regarding `CN(C)CCCN1C(=O)[C@@]2(c3ccc([N+](=O)[O-])cc3)CC(=O)N(C3CCCCC3)[C@@H]2c2ccc(CO)cc21`, the z-score in assay [1] is 0.493 (inactive); in assay [3], -0.275 (inactive); in assay [4], -0.249 (inactive); in assay [5] it was -1.12 (inactive); in [6] it was -1.73 (inactive); in assay [7], 0.759. In addition, the z-score in assay [8] is -0.209 (inactive); in assay [9], 0.632 (inactive); in assay [10], 0.56. In addition, the composite z-score in assay [2] was 0.412.

`C=C(C(=O)CC[C@H](OC(=O)c1cccnc1)c1ccccc1OCCO)C(C)C`: the z-score in [1] was -0.378 (inactive); in assay [3] it was 9.51 (active); in [4] it was 0.943 (inactive); in assay [5], 0.611 (inactive); in assay [6], 0.381 (inactive); in assay [7] it was 0.142. Also, the z-score is -1.85 (inactive) in assay [8], -0.81 (inactive) in assay [9] and -2.03 in assay [10]. Besides, in [2], the composite z-score is 0.188.

For the compound `Cc1ccc(S[C@]2(C(=O)NCc3ccccc3)CC(=O)N(Cc3cc(C(F)(F)F)cc(C(F)(F)F)c3)[C@@H]2c2ccc(CO)cc2)cc1`, the z-score in assay [1] was -0.957 (inactive); in assay [3], 2.21 (inactive); in assay [4], 0.818 (inactive); in assay [5], 0.677 (inactive); in [6], 0.352 (inactive); in assay [7], -0.466. Besides, the z-score was 0.314 (inactive) in assay [8], 0.546 (inactive) in assay [9] and 0.832 in assay [10]. The composite z-score in assay [2] was -0.109.

As to `CCCC[C@H]1OB(O)C[C@H]2C1=C(COc1ccccc1)C[C@H]1C(=O)N(Cc3ccccc3)C(=O)[C@H]12`, the z-score was -0.288 (inactive) in assay [1]; 6.03 (inactive) in assay [3]; 1.38 (inactive) in [4]; 0.0146 (inactive) in assay [5]; 0.475 (inactive) in assay [6]; -0.056 in assay [7]. For the same compound, the z-score was -0.0336 (inactive) in assay [8], 0.143 (inactive) in assay [9] and 0.245 in assay [10]. For the same compound, in assay [2], the composite z-score was found to be 0.179.

Take `CCCCC(=C=CC[C@H](O)c1ccccc1OCCO)C[C@H](O)c1cc(Cl)cc(Cl)c1O`: the z-score was -0.0999 (inactive) in assay [1]; 15.9 (active) in [3]; 2.79 (inactive) in assay [4]; -0.179 (inactive) in [5]; 1.46 (inactive) in assay [6]; 0.276 in assay [7]. For the same compound, the z-score is -0.565 (inactive) in assay [8], -1.5 (inactive) in assay [9] and -2.02 in [10]. The same compound yielded a composite z-score in [2] of -0.0989.

As for `COCCOC(=O)N1C(=O)[C@@]2(c3cc(C#Cc4ccc(OC)cc4)ccc31)[C@H](c1ccc(OCCO)cc1)N1[C@H](c3ccccc3)[C@H](c3ccccc3)OC(=O)[C@H]1[C@@H]2C(=O)N1CCc2cc(OC)c(OC)cc2C1`, the z-score in assay [1] was 2.55 (inactive); in [3], 4.14 (inactive); in assay [4], 1.8 (inactive); in assay [5], -0.867 (inactive); in assay [6] it was 0.608 (inactive); in [7], 1.02. In addition, the z-score in [8] was 0.576 (inactive); in assay [9] it was 0.459 (inactive); in assay [10], 1.27. The compound further registered a composite z-score in assay [2] of 0.212.

For `COC(=O)[C@@]1(Cc2ccc(OC)cc2)[C@H]2c3cc(C(=O)N4CCCC4)n(C[C@H](O)CO)c3C[C@H]2CN1C(=O)c1ccccc1`, the z-score in assay [1] is -0.599 (inactive); in [3] it was 1.24 (inactive); in [4], -0.478 (inactive); in [5] it was 0.425 (inactive); in assay [6] it was 0.201 (inactive); in assay [7], 0.245. For the same compound, the z-score in assay [8] was 0.4 (inactive); in [9], 0.18 (inactive); in [10] it was -3.78. The compound further registered a composite z-score in assay [2] of 0.132.

`C#C[C@H](O[Si](C#CCCCCCC)(C(C)C)C(C)C)c1ccccc1`: the z-score in assay [1] is 0.79 (inactive); in [3] it was 0.486 (inactive); in assay [4], -0.227 (inactive); in assay [5] it was -0.177 (inactive); in assay [6], 0.433 (inactive); in [7], 0.482. Also, the z-score in [8] is -1.09 (inactive); in assay [9], -0.782 (inactive); in assay [10] it was -1.97. This compound registered a composite z-score in [2] of -0.468.

Take `C=CCOC(=O)[C@@H]1[C@H]2C(=O)O[C@H](c3ccccc3)[C@H](c3ccccc3)N2[C@H](c2ccc(OCCOC(=O)[C@H]3C[C@H]4C(=O)N[C@@H](Cc5ccccc5)C(=O)N4[C@H]3c3ccc(O)cc3)cc2)[C@@]12C(=O)Nc1ccc(I)cc12`: the z-score is -1.78 (inactive) in assay [1]; 6.54 (inactive) in assay [3]; 5.05 (inactive) in [4]; -2.73 (inactive) in assay [5]; 2.58 (inactive) in assay [6]; -1.77 in [7]. The z-score was 3.07 (inactive) in assay [8], 0.471 (inactive) in [9] and 3.69 in assay [10]. In assay [2], this compound showed a composite z-score of -0.539.

For the compound `C=C(C(=O)CC[C@@H](OC(=O)c1cccnc1)c1ccc(CO)o1)C(C)C`, the z-score was -0.766 (inactive) in assay [1]; 1.42 (inactive) in assay [3]; 0.0559 (inactive) in assay [4]; 0.375 (inactive) in [5]; 0.209 (inactive) in [6]; -0.211 in [7]. Besides, the z-score in [8] was 1.22 (inactive); in [9], -0.133 (inactive); in [10], 0.337. In assay [2], this compound showed a composite z-score of 0.329.

Regarding `O=C1O[C@@H](c2ccccc2)[C@@H](c2ccccc2)N2[C@@H](c3ccc(O)cc3)[C@]3(C(=O)Nc4ccc(C#CCCO)cc43)[C@@H](C(=O)N3CCCCCCC3)[C@H]12`, the z-score in assay [1] was -0.681 (inactive); in assay [3] it was 1.27 (inactive); in assay [4] it was 0.654 (inactive); in [5] it was -0.69 (inactive); in assay [6], 0.541 (inactive); in assay [7] it was -0.364. Besides, the z-score in [8] is 1.15 (inactive); in [9] it was 0.277 (inactive); in assay [10], 1.47. The composite z-score in [2] was 2.4.

For `[N-]=[N+]=Nc1ccccc1[C@@H]1OC(c2ccc(OCCCO)cc2)=N[C@]1(CCS(=O)(=O)c1ccccc1)C(=O)N1CCCCC1`, the z-score is -0.112 (inactive) in assay [1]; 30.2 (active) in assay [3]; 25 (active) in [4]; 1.7 (inactive) in assay [5]; 3.94 (inactive) in assay [6]; -0.174 in assay [7]. Further, the values for the z-score in assay [8], in [9] and in assay [10] were -1.33 (inactive), 1.85 (inactive) and 1.52, respectively. Also, in assay [2], the composite z-score came to 1.12.

In the case of `CCCCCN1CC=CC23O[C@@H]4C=CCCOC(=O)C4[C@H]2C(=O)N(CCCO)[C@@H]3C1=O` (stereo not given in full), the z-score in [1] is 2.03 (inactive); in [3] it was -0.235 (inactive); in assay [4] it was -1.49 (inactive); in assay [5] it was 1.17 (inactive); in assay [6], -1.02 (inactive); in assay [7] it was 0.655. For the same compound, the z-score in assay [8] was -1.16 (inactive); in assay [9], -1.08 (inactive); in assay [10], -0.705. In assay [2], this compound returned a composite z-score of -0.151.

Take `C=C(CCCC)C(=O)CC[C@H](OC(C)=O)c1ccc(CO)o1`: the z-score in [1] is 0.33 (inactive); in [3], 2.26 (inactive); in [4], -0.43 (inactive); in assay [5], 0.25 (inactive); in assay [6], -1.8 (inactive); in assay [7], 0.612. Besides, the z-score in [8] was 0.184 (inactive); in [9], 0.209 (inactive); in assay [10], -1.32. This compound showed a composite z-score in assay [2] of 0.929.

As to `COCCOC(=O)N1C(=O)[C@@]2(c3cc(C#CCC(C(=O)OC)C(=O)OC)ccc31)[C@H](c1ccccc1OCCO)N1[C@H](c3ccccc3)[C@H](c3ccccc3)OC(=O)[C@H]1[C@@H]2C(=O)Nc1nc2ccccc2s1`, the z-score was 4.44 (inactive) in assay [1]; 11.7 (active) in [3]; 1.48 (inactive) in [4]; 0.444 (inactive) in assay [5]; -0.734 (inactive) in assay [6]; 3.72 in assay [7]. The z-score in [8] is 1.18 (inactive); in [9] it was 1.19 (inactive); in assay [10], -0.494. The compound further displayed a composite z-score in assay [2] of 0.437.

Regarding `C=C(COC)C(=O)CC[C@H](OC(=O)c1cccnc1)c1ccccc1OCCO`, the z-score was 0.0928 (inactive) in assay [1]; 8.77 (active) in assay [3]; 0.805 (inactive) in assay [4]; 0.0448 (inactive) in assay [5]; 0.307 (inactive) in assay [6]; -0.283 in assay [7]. Also, the values for the z-score in [8], in [9] and in [10] were -2.86 (inactive), 0.0432 (inactive) and -1.26, respectively. The compound also returned a composite z-score in assay [2] of 0.473.

Take `C[n+]1ccc2ccc(O)cc2c1`: the z-score is 0.0539 (inactive) in [1]; 0.907 (inactive) in [3]; 0.557 (inactive) in assay [4]; 1.95 (inactive) in assay [5]; 0.374 (inactive) in assay [6]; 0.387 in assay [7]. In addition, the results for the z-score in assay [8], in assay [9] and in assay [10] were -0.469 (inactive), -0.566 (inactive) and 0.0145, respectively. In [2], the composite z-score was -0.109.
